Most compounds without a hit are left out; they make up all but 21% or so of the library.
D3 ag – D3 dopamine receptor (human) agonism; D3R DiscoveRx beta-arrestin cells, luminescence, 90 min; max activation, %; hit rate 0.58% among 410,000; AID 652048; in the data active = max activation above about 30%; note: 0% is about no effect
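Cells at 1500/well, incubated overnight, then treated with pinned compounds (dopamine as control) for 90 min at 37 degrees C. DiscoveRx reagent added for 30 - 60 minutes at room temperature; luminescence read.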
ClpP mod – qHTS Assay for Activators of ClpP. hit rate 1.9% among 340,000. AID 651965, 2013. ATP-dependent Clp protease proteolytic subunit (Bacillus subtilis (strain 168)), P80244. Potency, µM (doses to about 57.5 µM), without a hit: top-dose activity change, negative = active. purified B. subtilis ClpP, FRET peptide cleavage, 20 min; active = well fitted falling curve with a large enough effect; inconclusive = small, poorly fitted or top-dose-only effect; inactive = no such curve, though single readings can be large or run the other way; note: potency is the fitted concentration of half-maximal effect; the source files actives as falling curves though it sought activators and does not explain the sign; nearly all actives have a fitted effect of over 65% in size
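Purified B. subtilis ClpP, 10 microg/mL final in Tris/HCl pH8 with KCl, BSA, glycerol and Tween-20, cleaved an Abz/nitrotyrosine-quenched decapeptide. Fluorescence (ex 320, em 430) was read at 0 and 20 min at room temperature. Delta was normalized to 5.8 microM ADEP and DMSO/no-enzyme controls.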
D3 antag – antagonists of human D3 dopamine receptor; hit rate 2.5% among 360,000; max response, negative = inhibition, %; D3R cells, DiscoveRx beta-arrestin luminescence, antagonist mode; hits give low values; in the data active = max response below about -50%; inconclusive = no clear call, values can overlap the other calls; note: % is set by controls: 0 for no effect and ±100 for the full control effect
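Cells expressing the human receptor were seeded at 1500 cells/well, incubated overnight at 37 degrees C in 5% CO2, then exposed to library compounds with dopamine controls for 90 minutes at 37 degrees C before luminescent detection.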
DT40 TDP1 no CPT – qHTS for Inhibitors of human tyrosyl-DNA phosphodiesterase 1 (TDP1): qHTS in cells in absence of CPT | DT40 Tdp1-/- hTDP1 cells, no CPT, ATP luminescence, 48 h | Potency, µM (top dose mostly 46.2 µM), without a hit: top-dose activity change, negative = growth inhibition, most hits filed as inhibitors | hit rate 15% among 420,000; note: potency is the fitted concentration of half-maximal effect; % is set by controls: 0 for no effect and ±100 for the full control effect; nearly all actives have a fitted effect of over 55% in size
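A cellular qHTS used chicken DT40 cells lacking endogenous Tdp1 but carrying stably transfected human TDP1. Compounds were applied without camptothecin, and cell growth kinetics were judged by ATP-dependent luminescence after ≥48 hr.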
IL1B secr inh – inhibitors of inflammasome signaling (IL-1 beta secretion); hit rate 4.7% among 360,000; AID 743279; THP-1 LPS/ATP IL-1B secretion, AlphaLISA, 16 h; hits give low values; activity change, % at 57.5 µM; in the data active = activity change below about -50%; inconclusive = mostly about -30% to -49%; note: % is set by controls: 0 for no effect and ±100 for the full control effect
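THP-1 cells pretreated 1 hr with compounds (up to 57.5 uM final), then stimulated with LPS (250 ng/mL final) plus ATP (1.25 mM final); secreted IL-1B measured by AlphaLISA after 16 hr, decreased signal indicating inhibition.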
TDP1 cell CPT – DT40-hTDP1 cell growth loss with CPT; Potency, µM (doses to about 46.2 µM), for inactives: top-dose activity change, negative = growth inhibition, actives largely listed as inhibitors; chicken DT40 Tdp1-/-;hTDP1 cells + 20 nM CPT, ATP luminescence, 48 h; hit rate 12% among 420,000; note: potency is the fitted concentration of half-maximal effect; % is set by controls: 0 for no effect and ±100 for the full control effect; nearly all actives have a fitted effect of over 55% in size
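Cell growth measured by CellTiter-Glo luminescence after a minimum 48 h, 37 C compound exposure with 20 nM CPT in Tdp1-knockout DT40 cells stably expressing hTDP1, seeded 400/well; qHTS titration format.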
An asterisk follows results filed as active; ? = inconclusive; . = no result given; ! = a repeat was not active; [ ] = another dose, or the depositor's remark. Unless noted, calls come from the whole dose curve; as a rule, active = well fitted inhibition curve with a large enough effect; inconclusive = small, poorly fitted or top-dose-only effect; inactive = flat fitted curve, though single readings scatter.

SMILES	D3 ag	ClpP mod	D3 antag	DT40 TDP1 no CPT	IL1B secr inh	TDP1 cell CPT
CCOC(=O)C1(c2ccccc2)CCCN(C)CC1 (stereo unspecified)	0	.	.	-6%	.	-25%
Clc1ccc2c(c1)CCc1cccnc1C2=C1CCNCC1	.	.	.	7.3µM*	.	6.5µM*
COP(=S)(OC)Oc1ccc(S(=O)(=O)N(C)C)cc1	5	.	.	5%	.	9%
CC(C)[C@]1(O)[C@@H](OC(=O)c2ccc[nH]2)[C@@]2(O)[C@@]3(C)C[C@]4(O)O[C@@]5([C@H](O)[C@@H](C)CC[C@]35O)[C@@]2(O)C41C	.	.	.	?	.	-12%
O=c1[nH]c2ccccc2n1CCCN1CCC(n2c(=O)[nH]c3cc(Cl)ccc32)CC1	-90	0%	-103*	24µM*!	?	?
CC[C@]1(C2=NCCN2)Cc2ccccc2O1	.	.	.	-20%	.	5%
CN(Cc1cccc(-c2cccnc2)c1)C(=O)Oc1ccc([N+](=O)[O-])cc1	3	-3%	19	?	-25	18µM*
COP(=O)(OC)OC=C(Cl)Cl	-11	.	.	12µM*	.	?
CC1C(=O)OC2CCN3CC=C(COC(=O)[C@](C)(O)[C@]1(C)O)C23 (stereo partly specified)	.	.	.	-28%	.	?
Cc1c(C=O)c2ccccc2n1Cc1ccc([N+](=O)[O-])cc1	-2	-1%	?	-30%	0	?
COCC(C)OC(=O)c1c(N)n(Cc2ccco2)c2nc3ccccc3nc12 (stereo unspecified)	-4	?	13	?	-10	-4%
CCC(C)N1CCN(C(=O)Cc2ccccc2)CC1 (stereo unspecified)	-19	0%	-65*	-6%	5	-9%
C[C@]12CC[C@H]3[C@@H](CCC4=CC(=O)CC[C@@]43C)[C@@H]1CC[C@@H]2OC(=O)CCc1ccccc1	10	.	.	?	.	-13%[92.5 µM]
O=C(Nc1cccc(Cl)c1)c1cnc2sc(N3CCCC3)nn2c1=O	-4	-3%	.	?	.	?
O=C(O)CCC(=O)OC[C@@H](NC(=O)C(Cl)Cl)[C@H](O)c1ccc([N+](=O)[O-])cc1	-8	.	.	?	.	?
CCc1ccc(NC(=S)NC2CC3CCC(C2)N3Cc2ccco2)cc1 (stereo unspecified)	-24	-2%	?	23µM*	-4	18µM*
CCc1ccc2nc(N3CCC(C(=O)N4CCC5(CC4)OCCO5)CC3)sc2c1	4	.	-18	16µM*	-25	12µM*
CC(Cc1ccccc1)NC(N)=O (stereo unspecified)	-10	.	-5	-7%	9	0%
Clc1cccc(Cl)c1CN1CCN(c2ccccc2)CC1	-13	-6%	?	-20%	-6	?
Cc1cc(OCC(=O)NC2CCS(=O)(=O)C2)c2c3c(c(=O)oc2c1)CCC3 (stereo unspecified)	1	3.2µM*	28	-7%	-6	12%
Fc1ccc(CCNCc2ccc(Br)cc2)cc1	-17	.	-56*	?	-68*	?
COc1ccc(C(c2nnnn2-c2ccc3c(c2)OCCO3)N2CCC(n3c(=O)[nH]c4ccccc43)CC2)cc1 (stereo unspecified)	7	1%	0	16µM*	?	?
CC(C)(C)n1nnnc1C(c1cc2ccccc2o1)N1CCC2(CC1)C(=O)NCN2c1ccccc1 (stereo unspecified)	-13	-5%	-99*	?	-25	?
Cc1sc2ncnc(N3CCC(C(=O)Nc4ccc(C#N)c(Cl)c4)CC3)c2c1C	14	-7%	115	?	12	18µM*
Cc1cccc(OP(=O)(Oc2ccccc2)OC(c2ccccc2)C(F)(F)F)c1 (stereo unspecified)	13	4%	60	18µM*	-1	-22%
SMILES	D3 ag	ClpP mod	D3 antag	DT40 TDP1 no CPT	IL1B secr inh	TDP1 cell CPT
Clc1cccc(CNCCc2ccc3c(c2)OCO3)c1	-19	.	?	?	-81*	?
c1cc(CN2CCC3(CCNCC3)CC2)ccn1	.	.	.	-2%	.	-1%
O=S(=O)(CCN1CCN(c2ccccn2)CC1)c1ccc(Cl)cc1Cl	-6	?	-5	2%	-22	11%
Cc1ccc(S(=O)(=O)N2CCCCC2)cc1NC(=O)CN1CC=C(c2ccccc2)CC1	2	-10%	-26	5.2µM*	?	8.2µM*
CCCCCCCCCCCCOCCOCCOCCOCCOCCOCCOCCOCCOCCO	10	.	.	6.7µM*	.	6.7µM*
COc1cc([C@@H]2c3cc4c(cc3C(O[C@@H]3O[C@@H]5CO[C@@H](C)O[C@H]5[C@H](O)[C@H]3O)C3COC(=O)[C@@H]32)OCO4)cc(OC)c1OP(=O)(O)O (stereo partly specified)	-6	.	.	0.3µM*	.	0.21µM*
CN1Cc2ccccc2[C@@H]2c3cccc4[nH]cc(c34)C[C@H]21	.	.	.	5.8µM*	.	5.2µM*
CNCC/C=C/c1cccnc1	.	.	.	-5%	.	-13%
Cc1ccc2nc(N)[nH]c(=O)c2c1Sc1ccncc1	12	.	.	0.38µM*	.	?
C[C@H]1CN([C@@H](C)CO)C(=O)c2cc(NC(=O)C3CCCCC3)ccc2O[C@H]1CN(C)Cc1ccc(-c2ccccc2)cc1	-9	-17%	-8	?	-6	?
O=C1CC(c2ccc(Br)cc2)c2c(c3ccccc3oc2=O)O1 (stereo unspecified)	51*	5%	.	0%	.	0%
O=c1[nH]c(=S)n(C2CC2)c(O)c1C=Nc1cccc(C(F)(F)F)c1	1	1%	0	?	-12	?
c1ccc(C2CN3CCC2CC3)cc1 (stereo unspecified)	6	.	4	-4%	0	5%
Cc1ccc(OP(N)(=O)Oc2ccc(C)cc2)cc1	10	.	10	3%	-17	15%
